Where “and” joins values, the source holds several entries; their conditions need not be identical. Identical values can stand only once. Results filed as inconclusive are left out. Calls of active or inactive are those of the source. Unless noted, calls come from the whole dose curve; as a rule, active = well fitted curve in the direction sought with a large enough effect; inconclusive = small, poorly fitted or top-dose-only effect, or another doubt; inactive = no such curve, though single readings can be large; an effect the other way counts as inactive or inconclusive.
Legend:
[1] = Cell Viability - BJ (AID 421; calls by dose curve;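 note: potency is the fitted concentration of half-maximal effect; cells exposed to compound for 40 hours at 37 °C before readout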); details: BJ fibroblast viability, qHTS
Procedure, shortened: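 Cytotoxicity in human BJ foreskin fibroblasts is scored as loss of cellular ATP after a 40-hour exposure, measured by luciferase luminescence. Controls are DMSO and 100 uM tamoxifen.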

[2] = Cell Viability - Jurkat (AID 426;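 active = dose-dependent loss of cell ATP signal giving a full or clear fitted curve, ranked by lower potency value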; note: potency is the fitted concentration of half-maximal effect); details: qHTS
Procedure, shortened: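 Jurkat (Clone E6-1) cells, 5000/well in complete medium, exposed to compounds for 40 hr at 37C; intracellular ATP measured by CellTiter-Glo luminescence after 20 min at room temperature. AC50 from Hill fits.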

[3] = Cell Viability - Hek293 (AID 427;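 active = compounds whose dose-response curve shows a full or clear partial loss of cell viability, called from curve shape rather than a numeric limit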;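 note: potency is the fitted concentration of half-maximal effect; cells exposed to compound for 40 hours at 37 °C before reading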); details: qHTS
Procedure, shortened: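 qHTS, human embryonic kidney (adenovirus-transformed) cells; 40 hr cpd, 37 °C; CellTiter-Glo ATP luminescence. Norm: DMSO = 0, 100 uM tamoxifen = 100% inhibition. Hill-fit AC50.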

[4] = Cell Viability - HepG2 (AID 433; calls by dose curve;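 note: potency is the fitted concentration of half-maximal effect; potency for ATP loss meaning cytotoxicity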); details: qHTS
Procedure, shortened: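 HepG2 cells, 1500 per well, treated 40 hr at 37 °C in complete medium; viability from intracellular ATP by CellTiter-Glo luminescence. Normalized to DMSO and 100 uM tamoxifen; AC50 from Hill fit of qHTS concentration-response.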

[5] = Cell Viability - MRC5 (AID 434; calls by dose curve;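 note: potency is the fitted concentration of half-maximal effect; potency reflects cytotoxicity seen as loss of intracellular ATP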); details: MRC5 lung fibroblast viability, qHTS
Procedure, shortened: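 MRC5 normal human lung fibroblasts (1500/well) were treated with compounds for 40 hr at 37 °C in complete medium, and viable cells were measured as intracellular ATP by CellTiter-Glo luminescence. AC50 came from Hill fits, normalized to DMSO and 100 uM tamoxifen.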

[6] = Cell Viability - SK-N-SH (AID 435; calls by dose curve;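 note: potency is the fitted concentration of half-maximal effect; compound exposure lasted 40 h at 37 °C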); details: SK-N-SH neuroblastoma cell viability qHTS
Procedure, shortened: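 SK-N-SH neuroblastoma cells (1500/well) treated 40 h at 37 °C in complete medium; viability read as cellular ATP by CellTiter-Glo luminescence. Normalized to DMSO and 100 uM tamoxifen; AC50 from Hill fits of qHTS concentration-response.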

[7] = Cell Viability - HUV-EC-C (AID 542); details: HUV-EC-C endothelial cell viability, qHTS; series mostly up to 92.2 µM; note: % is set by controls: 0 for no effect and ±100 for the full control effect; nearly all actives have a fitted effect of over 35% in size
Procedure, shortened: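 HUV-EC-C human vascular endothelial cells, 1000/well, exposed to compound for 40 hr at 37 °C in complete medium. Intracellular ATP was read by CellTiter-Glo luminescence. AC50 came from Hill-equation fits of concentration-response data.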

[8] = Cellular Toxicity (caspase-3) HepG2 (AID 654); details: HepG2 caspase-3 activation, luminescence, 0% = DMSO only, 100% = tamoxifen; series mostly up to 92.2 µM;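 note: cells exposed to compound for 16 hours before reading; 0% = DMSO alone and 100% = caspase signal from 100 µM tamoxifen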
Procedure, shortened: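 HepG2 cells (1500/well) were treated 16 h at 37 °C in complete medium, then caspase 3/7 activity was read by Caspase-Glo luminescence. Data were normalized to DMSO and 100 uM tamoxifen; AC50 came from Hill-equation fits of qHTS concentration-response.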

[9] = Cellular Toxicity (caspase-3) HUV-EC-C (AID 656); details: HUV-EC-C cells, caspase-3 activation (apoptosis), vehicle = 0, 100 µM tamoxifen = 100%; series mostly up to 92.2 µM
Procedure, shortened: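 HUV-EC-C cells (1000/well) in complete medium, compound-treated 16 h at 37 °C; caspase-3/7 activity read by Caspase-Glo 3/7 luminescence. Normalized to DMSO (basal) and 100 uM tamoxifen (100%); AC50 from Hill-equation concentration-response fits.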

[10] = Cellular Toxicity (caspase-3) BJ (AID 658); details: BJ fibroblasts, luminescence, normalized: DMSO 0%, staurosporine 100%; series mostly up to 91.7 µM
Procedure, shortened: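 Luminescent aminoluciferin-substrate cleavage reports caspase 3/7 activity in normal human BJ fibroblasts after 16 hr compound exposure at 37 °C. Normalized to DMSO (basal) and 10 uM staurosporine (100%); AC50 from Hill fit of concentration-response.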

[11] = Cellular Toxicity (caspase-3) Mesangial (AID 660); details: mesangial cells, normalized: DMSO 0%, 100 µM tamoxifen 100%; series mostly up to 91.7 µM;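 note: cells exposed to compound for 16 h before the caspase read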
Procedure, shortened: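 Human renal glomerular mesangial cells, 1000/well, 5 h at 37 C before 16 h compound treatment. Caspase-Glo 3/7 luminescence after 20 min; normalized to DMSO and 100 uM tamoxifen, AC50 from Hill fit.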

[12] = Cellular Toxicity (caspase-3) SK-N-SH (AID 661); details: SK-N-SH caspase-3 activation, qHTS; series mostly up to 91.7 µM
Procedure, shortened: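 Human SK-N-SH neuroblastoma cells, 1500/well, were exposed to compounds for 16 hours at 37 °C. Caspase-Glo 3/7 luminescence was normalized to DMSO (basal) and 10 uM staurosporine (100%), and AC50 came from a Hill fit.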

[13] = Cellular Toxicity (caspase-3) H-4-II-E (AID 663); details: H-4-II-E rat hepatoma; Potency: caspase-3 activation; series mostly up to 92.2 µM;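 note: cells exposed to compound for 16 hr before readout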
Procedure, shortened: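 Luminescence from caspase-cleaved aminoluciferin substrate, read 20 min after reagent addition, reports caspase 3/7 activation in rat H-4-II-E cells after 16 hr compound exposure. Normalized to DMSO (basal) and 100 uM tamoxifen (100%); AC50 from Hill fits.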

[14] = Cellular Toxicity (caspase-3) N2a (AID 665); details: N2a cells, luminescence, normalized: DMSO 0%, 10 µM staurosporine 100%; series mostly up to 92.2 µM;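 note: compound exposure lasted 16 h at 37 °C before readout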
Procedure, shortened: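 Mouse N2a neuroblastoma cells, 1500 per well, treated 16 h at 37 °C in complete medium; caspase-3/7 activity by Caspase-Glo luminescence after 1 h. Normalized to DMSO and 10 uM staurosporine; AC50 from Hill fits.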

[15] = Cell Viability - LYMP1-002 - Assay at 16 hr (AID 948); details: LYMP1-002 lymphoblastoid cell viability; series mostly up to 92.2 µM;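 note: 0% = DMSO alone and full effect = 92 µM tetraoctylammonium bromide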
Procedure, shortened: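 LYMP1-002 human lymphoblastoid cells, 2500/well, were treated with compounds for 16 hr at 37 C in complete medium. Viability was read as intracellular ATP by CellTiter-Glo luminescence, and AC50 was derived from a Hill fit to concentration-response data.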

[16] = MultiTox-Fluor Cytotoxicity Assay - LYMP1-003 - Dead Cells (AID 961); details: LYMP1-003 lymphoblastoid cells, dead-cell protease fluorescence; series mostly up to 92.2 µM; note: nearly all actives have a fitted effect of over 70% in size
Procedure, shortened: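 LYMP1-003 lymphoblastoid, 2500 cells/well, 5 hr settle then 16 hr cpd at 37 C; MultiTox-Fluor reagent 60 min RT; Ex/Em 485/520 dead-cell signal; norm. DMSO = 0%, 15 uM tetraoctylammonium bromide = 100%; Hill AC50.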

[17] = Cell Viability - LYMP2-023 (AID 975); details: LYMP2-023 lymphoblastoid cell viability; series mostly up to 92.2 µM;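 note: cellular ATP measured by luciferase luminescence as viability proxy; cells exposed to compound for 24 hours at 37 °C; plate controls were DMSO only for no effect and 92 µM tetraoctylammonium bromide control for full effect; nearly all actives have a fitted effect of over 55% in size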
Procedure, shortened: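 LYMP2-023 human lymphoblastoid cells, 2500/well, preincubated 5 hr at 37 C, then compound-treated 24 hr at 37 C in complete medium. CellTiter-Glo luminescence (ATP) after 30 min at room temperature; AC50 from Hill-equation fits; tetraoctylammonium bromide positive control.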

[18] = Cell Viability - LYMP2-008 (AID 980); details: LYMP2-008 lymphoblastoid cell viability, qHTS; series mostly up to 92.2 µM;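 note: cells exposed to compound for 24 h at 37 °C; % is set by controls: 0 for no effect and ±100 for the full control effect; nearly all actives have a fitted effect of over 60% in size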
Procedure, shortened: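 LYMP2-008 lymphoblastoid cells (2500/well) plated 5 h, then treated 24 h at 37 C in complete medium. Viability read as intracellular ATP by CellTiter-Glo luminescence after 30 min at room temperature; AC50 from Hill fits.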

[19] = qHTS Assay for Identification of Small Molecule Inducers of Hypoxia Response (AID 2120; active = well fitted curve in the direction sought with a large enough effect in the signal ratio, with a control signal flat, not every such curve was filed as active; the % refers to the signal ratio; note: 0% is about no effect); details: hypoxia response reporter cells, beta-lactamase ratio readout; series mostly up to 104 µM
Procedure, shortened: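 HRE-bla ME-180 cells in Opti-MEM with 0.5% dialyzed FBS, pre-plated 4-5 h, then compound titration for 17 h at 37 degrees Celsius. CCF4 loaded 2.5 h at room temperature; 460/530 nm ratio gave %Activity and AC50 for induction.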

[20] = qHTS assay for cell viability of HEK293 cells (AID 743288); details: ATP luminescence (CellTiter-Glo), 18 h, hits give low values; note: % is set by controls: 0 for no effect and ±100 for the full control effect; nearly all actives have a fitted effect of over 50% in size
Procedure, shortened: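 Parental HEK293 cells, 2,000 per well, preincubated at least 5 h at 37 C, then exposed to compounds in DMSO for 18 h at 37 C. Viability by CellTiter-Glo ATP luminescence after 30 min at room temperature.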

O=[N+]([O-])c1ccc(Cl)c(Cl)c1Cl
inactive: Potency [1] > 92 µM | Potency [2] > 92 µM | Potency [3] > 92 µM | Potency [4] > 92 µM | Potency [5] > 92 µM | Potency [6] > 92 µM | Potency [7] | outcome [8] | outcome [9] | outcome [10] | outcome [11] | Potency [12] | Potency [13] | outcome [14] | outcome [15] | Potency [16] | Potency [17] | Potency [18] | Potency [19] | max response [20] 8.59%

CC(C)OC(=O)Cc1ccccc1
inactive: Potency [1] > 92 µM | Potency [2] > 92 µM | Potency [3] > 92 µM | Potency [4] > 92 µM | Potency [5] > 92 µM | Potency [6] > 92 µM | Potency [7] | outcome [8] | outcome [9] | outcome [10] | outcome [11] | Potency [12] | Potency [13] | outcome [14] | outcome [15] | Potency [16] | Potency [17] | Potency [18] | Potency [19] | max response [20] -4.3%

O=C(O)c1cc(Cl)ccc1Cl
inactive: Potency [1] > 92 µM | Potency [2] > 92 µM | Potency [3] > 92 µM | Potency [4] > 92 µM | Potency [5] > 92 µM | Potency [6] > 92 µM | Potency [7] | outcome [8] | outcome [9] | outcome [10] | outcome [11] | Potency [12] | Potency [13] | outcome [14] | outcome [15] | Potency [16] | Potency [17] | Potency [18] | Potency [19] | max response [20] -1.88%

CCCN(CCC)c1c([N+](=O)[O-])cc(C(F)(F)F)cc1[N+](=O)[O-]
inactive: Potency [1] > 92 µM | Potency [2] > 92 µM | Potency [3] > 92 µM | Potency [4] > 92 µM | Potency [5] > 92 µM | Potency [6] > 92 µM | Potency [7] | outcome [8] | outcome [9] | outcome [10] | outcome [11] | Potency [12] | Potency [13] | outcome [14] | outcome [15] | Potency [16] | Potency [17] | Potency [18] | Potency [19] | max response [20] 12.8% and -6.09%

Cc1cccc(C)c1N
inactive: Potency [1] > 92 µM | Potency [2] > 92 µM | Potency [3] > 92 µM | Potency [4] > 92 µM | Potency [5] > 92 µM | Potency [6] > 92 µM | Potency [7] | outcome [8] | outcome [9] | outcome [10] | outcome [11] | Potency [12] | Potency [13] | outcome [14] | outcome [15] | Potency [16] | Potency [17] | Potency [18] | Potency [19] | max response [20] -2.34%

CN(C)C(=O)Cl
inactive: Potency [1] > 92 µM | Potency [2] > 92 µM | Potency [3] > 92 µM | Potency [4] > 92 µM | Potency [5] > 92 µM | Potency [6] > 92 µM | Potency [7] | outcome [8] | outcome [9] | outcome [10] | outcome [11] | Potency [12] | Potency [13] | outcome [14] | outcome [15] | Potency [16] | Potency [17] | Potency [18] | Potency [19] | max response [20] 4.48%

Clc1cccc(Cl)c1Cl
inactive: Potency [1] > 92 µM | Potency [2] > 92 µM | Potency [3] > 92 µM | Potency [4] > 92 µM | Potency [5] > 92 µM | Potency [6] > 92 µM | Potency [7] | outcome [8] | outcome [9] | outcome [10] | outcome [11] | Potency [12] | Potency [13] | outcome [14] | outcome [15] | Potency [16] | Potency [17] | Potency [18] | Potency [19] | max response [20] -5.25% and -0.775%

Nc1ccc([N+](=O)[O-])cc1[N+](=O)[O-]
inactive: Potency [1] > 92 µM | Potency [2] > 92 µM | Potency [3] > 92 µM | Potency [4] > 92 µM | Potency [5] > 92 µM | Potency [6] > 92 µM | Potency [7] | outcome [8] | outcome [9] | outcome [10] | outcome [11] | Potency [12] | Potency [13] | outcome [14] | outcome [15] | Potency [16] | Potency [17] | Potency [18] | Potency [19] | max response [20] 2.24%
